Source: PubChem BioAssay AID1445 (SRMLSC, 2008)
Values joined by “and” are separate entries in the source; they are usually repeats but may differ in a detail not shown here. Equal values may be shown once. Screen size: about 220,000 compounds; about 910 (0.41%) were called active.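 Rule for the calls: active = primary inhibition above the hit cutoff, then over 50% inhibition at one or more dose response concentrations (cut at about 23% in these data, passing the limit was not always enough); inconclusive = conflicting primary data, or primary hits not chosen for dose response; inactive = low primary inhibition, or under 50% at every dose.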 Only a selection was taken, and actives are over-represented in it overall. Measured potencies and affinities stand elsewhere. Where a structure was tested more than once in an assay, its records may differ in their call.

The compounds below were run against Aminopeptidase N (Plasmodium falciparum (isolate 3D7)) (UniProt O96935) (assay: malaria alanyl aminopeptidase activity blockers – biochemical, fluorogenic H-Leu-NHMec substrate, 1536-well (AID 1445;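 note: plate controls were DMSO full reaction for no effect and no enzyme background for full effect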)). Conditions: recombinant M1AAP, H-Leu-NHMec fluorogenic kinetic assay; at 30 µM, stronger effect = higher value unless noted.
Sequence of Aminopeptidase N (Plasmodium falciparum (isolate 3D7)) (O96935 whole entry, looked up): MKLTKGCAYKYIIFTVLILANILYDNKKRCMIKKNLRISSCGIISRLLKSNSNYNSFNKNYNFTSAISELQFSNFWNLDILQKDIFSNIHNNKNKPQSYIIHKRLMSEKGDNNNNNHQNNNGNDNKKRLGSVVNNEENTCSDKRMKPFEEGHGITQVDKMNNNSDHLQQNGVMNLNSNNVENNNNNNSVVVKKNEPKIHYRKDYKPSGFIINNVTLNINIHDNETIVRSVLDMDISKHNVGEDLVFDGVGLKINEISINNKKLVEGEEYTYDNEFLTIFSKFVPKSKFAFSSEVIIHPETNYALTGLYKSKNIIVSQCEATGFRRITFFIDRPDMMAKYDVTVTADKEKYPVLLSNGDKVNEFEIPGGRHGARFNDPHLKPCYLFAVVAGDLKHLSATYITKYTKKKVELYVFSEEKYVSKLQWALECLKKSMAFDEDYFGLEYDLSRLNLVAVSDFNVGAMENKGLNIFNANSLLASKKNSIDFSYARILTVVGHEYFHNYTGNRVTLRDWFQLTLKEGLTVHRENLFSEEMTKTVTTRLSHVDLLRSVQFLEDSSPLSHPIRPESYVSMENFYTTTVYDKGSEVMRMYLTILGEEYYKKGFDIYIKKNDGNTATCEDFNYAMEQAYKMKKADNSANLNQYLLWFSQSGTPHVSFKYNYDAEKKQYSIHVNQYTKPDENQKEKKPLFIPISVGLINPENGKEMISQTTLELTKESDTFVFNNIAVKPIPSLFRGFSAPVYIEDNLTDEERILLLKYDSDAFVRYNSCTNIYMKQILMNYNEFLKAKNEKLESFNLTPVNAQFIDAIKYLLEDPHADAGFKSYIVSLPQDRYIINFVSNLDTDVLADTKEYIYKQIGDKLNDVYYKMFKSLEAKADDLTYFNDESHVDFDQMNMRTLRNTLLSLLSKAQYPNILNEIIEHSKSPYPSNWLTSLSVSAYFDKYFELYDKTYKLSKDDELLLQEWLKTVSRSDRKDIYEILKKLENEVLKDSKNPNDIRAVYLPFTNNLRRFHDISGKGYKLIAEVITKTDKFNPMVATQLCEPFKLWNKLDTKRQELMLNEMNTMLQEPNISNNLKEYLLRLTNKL

Structure (SMILES)	inhibition
CC(=O)Oc1cc2oc(=O)c3c(c2cc1Cl)CCC3	38.1% (inactive)
CCC1(CC)Cc2ccccc2C(=O)N1	2.59% (inactive)
O=C(c1ccco1)N1CCN(C(c2ccccc2Cl)c2nnnn2Cc2ccco2)CC1 (configuration not stated)	2.33% (inactive)
CCOC(=O)CC1C(=O)NCCN1C(=O)c1cc2c(=O)n3cccc(C)c3nc2s1 (configuration not stated)	11.1% (inactive)
COCCCNC(=O)Cn1nnc(-c2ccc(NC(=O)c3ccccc3F)cc2)n1	0.6% (inactive)
O=C(Nn1c(Cc2cccs2)nc2ccccc2c1=O)c1ccc(F)c(F)c1	8.58% (inactive)
O=c1oc(-c2ccccc2NS(=O)(=O)c2ccccc2)nc2ccccc12	9.41% (inactive)
CCOC(=O)COc1ccccc1/C=C\[N+](=O)[O-]	11.9% (inactive)
COC(=O)N/N=C/c1cc([N+](=O)[O-])cc(Br)c1O	19.9% (inactive)
O=C(N/N=C/c1ccc(-c2ccc([N+](=O)[O-])cc2)o1)C(O)c1ccccc1 (configuration not stated)	18.2% (inactive)
COc1ccc(-c2nnc(SCC(=O)Nc3cc(F)ccc3C)o2)cc1	-0.41% (inactive)
CCC(=O)NC(=S)NNC(=O)COc1ccc(Br)cc1	-1.75% (inactive)
CC1(C)Nc2ccccc2C(=O)N1NS(=O)(=O)c1ccccc1	2.35% (inactive)
O=C(c1c(Cl)cccc1Cl)N1CCCCCC1	4.43% (inactive)
CC(C)(C)C(=O)Nc1ccc(S(=O)(=O)Nc2ccccn2)cc1	4.68% (inactive)
CCN1CCN(C(c2cc3cc4c(cc3[nH]c2=O)OCO4)c2nnnn2C(C)(C)CC)CC1 (configuration not stated)	12.6% (inactive)
CC(C)CCOCC(=O)Oc1ccccc1C(=O)O	-2.22% (inactive)
O=C(NNS(=O)(=O)c1ccccc1F)c1sccc1-n1cccc1	1.58% (inactive)
C=CCN(CC=C)S(=O)(=O)c1ccc(NC(=S)NC(=O)/C=C/c2ccccc2)cc1	9.4% (inactive)
COc1cc(C(=O)Nc2ccc(S(=O)(=O)Nc3ncccn3)cc2)c([N+](=O)[O-])cc1OC	1.81% (inactive)
CCc1cc2ccccc2nc1SCC(=O)Nc1cc(OC)c(OC)cc1C(=O)O	6.44% (inactive)
N#Cc1sc2nc(-c3cccs3)cc(-c3ccccc3)c2c1N	13.3% (inactive)
COC(=O)Cc1c(C)c2ccc(OCC(C)=O)c(C)c2oc1=O	14.3% (inactive)
COc1ccc(C2CC(=O)NC3=C2C(=O)CCC3)cc1Cl (configuration not stated)	-1.4% (inactive)
Cc1ccc(-c2nnn(CC(=O)N(Cc3ccco3)C(C(=O)NC3CCCC3)c3cccs3)n2)o1 (configuration not stated)	0.46% (inactive)

Structure (SMILES)	inhibition
O=C(NCc1ccccn1)C(=O)NCc1ccccn1	5.31% (inactive)
Cc1ccc(C(C(=O)NC2CCCC2)N(Cc2cccs2)C(=O)c2csnn2)o1 (configuration not stated)	7.36% (inactive)
CC1C(c2ccccc2)N(C)C(c2ccccc2)CC1(O)c1ccccc1 (configuration not stated)	16.7% (inactive)
N=c1c(C(=O)NC2CCCC2)cc2c(=O)n3ccccc3nc2n1CCN1CCOCC1	12.5% (inactive)
CC(C)CC(C(=O)Nn1cnnc1)N1C(=O)c2ccccc2C1=O (configuration not stated)	25.1% (active)
O=C(CCCN1C(=O)/C(=C/c2ccccc2Cl)SC1=S)NNC(=O)c1cccnc1	2.83% (inactive)
COC(=O)c1sccc1S(=O)(=O)Nc1ccc(S(N)(=O)=O)cc1	2.58% (inactive)
O=C(CSc1nc2ccccc2s1)NCCOc1ccc(Cl)cc1	-0.05% (inactive)
Cc1ccc(-c2ccc(C3C(C#N)=C(N)Oc4n[nH]c(C)c43)o2)cc1 (configuration not stated)	12.9% (inactive)
CCOc1c(OC(C)=O)ccc(/C=C2\N=C(SCC)SC2=O)c1[N+](=O)[O-]	9.88% (inactive)
NC(N)=Nc1nc(-c2ccccc2)c2ccccc2n1	5.22% (inactive)
CCC(C)NC(=O)COC(=O)c1csc2c1CCCC2 (configuration not stated)	7.63% (inactive)
O=C(CSc1nc2ccccc2o1)Nc1cc(C(F)(F)F)ccc1N1CCOCC1	8.71% (inactive)
CCc1cc(=O)oc2c(C)c(O)c(CN(C)C)cc12	9.74% (inactive)
O=C(NCc1ccc2c(c1)OCO2)C1CCCN1C(=O)Nc1ccccc1 (configuration not stated)	11.3% (inactive)
CC(=O)Nc1ccc(-c2csc(N/N=C(/C)c3ccccc3)n2)cc1	11.9% (inactive)
O=C(CN1CCN(C(=O)c2cccc(F)c2)CC1)NC1CCCCC1	-4.11% (inactive)
NC(=S)Nc1nc2ccccc2[nH]c1=O	23.5% (active)
COc1cc(C2C(C#N)=C(N)Oc3n[nH]c(-c4cccnc4)c32)cc(Br)c1O (configuration not stated)	17.3% (inactive)
CCOc1cc(/C=N/NS(=O)(=O)c2ccccc2)ccc1OS(=O)(=O)c1ccc(C)cc1	14.5% (inactive)
COc1cc(NC(=O)CSc2nnnn2Cc2ccccc2)cc(OC)c1	-0.13% (inactive)
CCOC(=O)CCCCC(=O)c1[nH]c(=O)[nH]c1CSc1nc(C)cc(=O)[nH]1	7.83% (inactive)
O=C(O)CC(C(=O)O)N1C(=O)/C(=C/c2ccc(-c3nc4ccccc4s3)o2)SC1=S (configuration not stated)	24.7% (active)
COc1ccc([N+](=O)[O-])cc1N(CC(O)Cn1nnc2ccccc21)S(=O)(=O)c1ccc(C)cc1 (configuration not stated)	23.6% (active)
CN1CCN(Cc2nc3ccccc3c(=O)n2Cc2nc(-c3ccc4ccccc4c3)cs2)CC1	-1.75% (inactive)

Structure (SMILES)	inhibition
CSc1nnc(-c2cc3c(s2)-c2ccccc2CC3)o1	18.2% (inactive)
O=C(N/N=C/c1ccccn1)c1cc(-c2ccccc2)nc2ccccc12	-10.8% (inactive)
O=C(OCc1cc([N+](=O)[O-])cc2c1OCOC2)c1ccc2ccccc2n1	-2.61% (inactive)
COc1cccc(/C=C(\CC(=O)O)c2nc3ccccc3s2)c1	11.8% (inactive)
COC(=O)c1ccc(COc2ccc(/C=C(\C#N)c3nc4ccccc4[nH]3)cc2OC)o1	12.6% (inactive)
Cc1cccc2cc(CN(CCN3CCOCC3)C(=O)NCc3ccccc3)c(=O)[nH]c12	11.1% (inactive)
COc1ccc2cc1Oc1ccc(cc1)C[C@H]1c3cc(c(OC)cc3CCN1C)Oc1c(OC)c(OC)cc3c1[C@H](C2)N(C)CC3	0.59% (inactive)
CSc1nc2c(c(=O)[nH]1)C(c1cccs1)C1=C(CCCC1=O)N2 (configuration not stated)	9.61% (inactive)
COc1ccc(N2CCN(C(=O)CN3CCN(C(c4ccccc4)c4ccccc4)CC3)CC2)cc1	3.02% (inactive)
Cc1nc2sc3c(c2c(=O)n1/N=C/c1cccnc1)CCCC3	2.58% (inactive)
O=C(O)c1cc(-c2ccco2)nc2ccc(Br)cc12	5.53% (inactive) and 27.5% (active)
Cc1oc(S(=O)(=O)N(C)C)cc1C(=O)Nc1ccc(F)cc1	0.82% (inactive)
COC(=O)Nc1ccc(=O)n(Cc2c(Cl)cccc2Cl)c1	4.71% (inactive)
C=CCSC1=N/C(=C\c2cc(OCC)c(OC(C)=O)c([N+](=O)[O-])c2)C(=O)S1	10.7% (inactive)
CC(C)CSc1nc2ccccc2n1CC(N)=O	-7.7% (inactive)
CCc1ccc2[nH]c(=O)c(CN(CCN(CC)CC)C(=O)NC3CCCCC3)cc2c1	6.76% (inactive)
Cc1cccc(OCC(=O)NCC(=O)N/N=C/c2cccnc2)c1	8.13% (inactive)
O=C(O)c1ccc(-c2ccc(/C=C3\NC(=O)N(Cc4ccc(Cl)cc4)C3=O)o2)cc1	6.4% (inactive)
O=C(Nc1nc2nc(-c3ccccc3)cc(=O)n2[nH]1)c1ccccc1	-0.35% (inactive)
Cc1ccc(-n2c(SCC(=O)NCC3CCCO3)nc3c(c2=O)SCC3)cc1 (configuration not stated)	4.19% (inactive)
COc1cc(NC(=S)NC(=O)C(C)C)ccc1NC(=O)c1cc2ccccc2o1	10.7% (inactive)
CCOP(=O)(OCC)c1nc(-c2cccc3ccccc23)oc1NCc1ccc(OC)cc1	16.1% (inactive)
CCc1cc2c(-c3ccccc3)cc(=O)oc2c(CN2CCOCC2)c1O	9.72% (inactive)
Cc1ccccc1OCCCC(=O)Nc1ccccc1C(F)(F)F	-2.79% (inactive)
Cc1cc(C)n(-c2ccc(C(=O)OCC(=O)Nc3ccc(S(=O)(=O)N4CCOCC4)cc3)cc2)n1	-7.49% (inactive)

Structure (SMILES)	inhibition
O=C(Cc1ccc(Br)cc1)N/N=C/c1ccc(-c2cccc(C(=O)O)c2)o1	14.3% (inactive)
CCN(CC)c1ccc(/C=C2/C(=O)N(c3ccc([N+](=O)[O-])cc3)N=C2N2CCOCC2)cc1	-6.76% (inactive)
Cc1cc(C)nc(SCC(=O)Nc2ccc(S(=O)(=O)Nc3ncccn3)cc2)n1	3.26% (inactive)
Cc1ccc(CNC(=O)CCNS(=O)(=O)c2ccc(C)cc2)cc1	9.63% (inactive)
Cc1nc(N)nc(Cl)c1Cc1ccc(Cl)cc1	0.71% (inactive)
COc1ccc(CCNC(=O)[C@@H](NC(N)=O)C(C)C)cc1	1.11% (inactive)
Cc1ccccc1-c1cnn(-c2cccc([N+](=O)[O-])c2)c1N	1.77% (inactive)
CCC1CCCCN1C(=O)CCc1nnc(C2CCCCC2)o1 (configuration not stated)	0.86% (inactive)
O=C(Cc1cccs1)NCc1ccccc1	3.77% (inactive)
CC1(C)OC(=O)C(=Cc2ccc(-c3ccc(Cl)c(C(=O)O)c3)o2)C(=O)O1	8.63% (inactive)
O=c1cc2oc3cc(O)c(O)cc3c(-c3ccccc3O)c-2cc1O	13.8% (inactive)
CC(C)CNC(=O)C(=O)NN=C1CCCCCC1	2.51% (inactive)
CCOC(=O)c1ccc(NC(=O)CSc2nc3ncccc3[nH]2)cc1	15.1% (inactive)
Cc1cc2cc(C(c3nnnn3Cc3ccco3)N3CCCCC3)c(=O)[nH]c2cc1C (configuration not stated)	26.8% (active)
O=C(Nc1ccccc1)/C(=C/c1cccnc1)NC(=O)c1ccco1	-3.98% (inactive)
CCN(CC)C(=O)c1sc2nc(-c3cccs3)cc(-c3cccs3)c2c1N	7.47% (inactive)
COCc1cc(C)nc(OCC(=O)N/N=C/c2ccc(O)cc2O)c1C#N	-7.94% (inactive)
CCOc1ccccc1NC(=O)/C(C#N)=C/c1c(C)nn(-c2ccccc2)c1Cl	4.31% (inactive)
CNC(=O)c1ccc(-c2ccccc2)s1	1.69% (inactive)
Cc1[nH]nc2c1C(c1ccc(-c3ccccc3C#N)o1)C(C#N)=C(N)O2 (configuration not stated)	23.4% (active)
O=C(Nc1ccc2c(c1)OCCO2)C1CCN(S(=O)(=O)c2ccc3c(c2)OCCO3)CC1	9.64% (inactive)
Nc1nc(NC(=O)c2ccccc2Cl)nn1-c1ccccc1	-0.99% (inactive)
